The text below walks through data of PubChem BioAssay.

Assay [1] deals with Plasmodium falciparum Sir2 (PF13_0152, Sir2A). Description: Plasmodium falciparum Sir2A binding compounds – biochemical, small-molecule microarray, 635 nm fluorescence, primary screen (AID 1098).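 Also: score merges spot fluorescence intensity with its signal-to-noise ratio.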 Particulars: fluorescence 635 nm, higher = more signal.
Assay [2] can be described thus: probe aDKK1 binding to arrayed compounds – biochemical, biotinylated probe, 635/667 nm fluorescence, primary screen (AID 1099).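 Also: score merges 667nm spot fluorescence with signal to noise across triplicate slides; reference of the scale not given here.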 The note with it: small-molecule microarray, higher = more signal.
The nature of assay [3]: probe aCHRDL2 binding to arrayed compounds – biochemical, biotinylated probe, 635/667 nm fluorescence, primary screen (AID 1100). Particulars: small-molecule microarray, higher = more signal.
Assay [4] can be described thus: change in splice reporter luminescence, either direction, cell-based, HEK293, spliceosome inhibition project, primary screen (AID 1101).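 Also: HEK293 cells carrying a splicing-competent luciferase reporter gene; test concentration not given here.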 Particulars: HEK293 splicing luciferase reporter, 24 h, higher = more signal, called active from +8 up or from −8 down.
Assay [5] concerns the target Fibroblast growth factor 10 (Homo sapiens) (UniProt O15520). Briefly: compounds binding fibroblast growth factor 10 – biochemical, small-molecule microarray, 635 nm fluorescence, primary screen (AID 1102). Particulars: FGF10 binding, fluorescence 635 nm, higher = more signal.
The test system of assay [6] is glycogen synthase kinase-3 (GSK3A per assay name; protocol says GSK3B). Description: compounds binding glycogen synthase kinase-3 – biochemical, small-molecule microarray, 635 nm fluorescence, GSK3A, primary screen (AID 1103). Also: the record names both GSK3A and GSK3B. Particulars: fluorescence 635 nm, higher = more signal.
In assay [7] the target is Epidermal growth factor receptor (Homo sapiens) (UniProt P00533). Description: compounds binding epidermal growth factor receptor – biochemical, small-molecule microarray, 635 nm fluorescence, primary screen (AID 1104).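 Also: score merges 667 nm emission intensity with spot signal to noise over triplicate slides.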 The note with it: EGFR binding, higher = more signal.
Epidermal growth factor receptor (Homo sapiens), sequence (P00533 whole entry, looked up): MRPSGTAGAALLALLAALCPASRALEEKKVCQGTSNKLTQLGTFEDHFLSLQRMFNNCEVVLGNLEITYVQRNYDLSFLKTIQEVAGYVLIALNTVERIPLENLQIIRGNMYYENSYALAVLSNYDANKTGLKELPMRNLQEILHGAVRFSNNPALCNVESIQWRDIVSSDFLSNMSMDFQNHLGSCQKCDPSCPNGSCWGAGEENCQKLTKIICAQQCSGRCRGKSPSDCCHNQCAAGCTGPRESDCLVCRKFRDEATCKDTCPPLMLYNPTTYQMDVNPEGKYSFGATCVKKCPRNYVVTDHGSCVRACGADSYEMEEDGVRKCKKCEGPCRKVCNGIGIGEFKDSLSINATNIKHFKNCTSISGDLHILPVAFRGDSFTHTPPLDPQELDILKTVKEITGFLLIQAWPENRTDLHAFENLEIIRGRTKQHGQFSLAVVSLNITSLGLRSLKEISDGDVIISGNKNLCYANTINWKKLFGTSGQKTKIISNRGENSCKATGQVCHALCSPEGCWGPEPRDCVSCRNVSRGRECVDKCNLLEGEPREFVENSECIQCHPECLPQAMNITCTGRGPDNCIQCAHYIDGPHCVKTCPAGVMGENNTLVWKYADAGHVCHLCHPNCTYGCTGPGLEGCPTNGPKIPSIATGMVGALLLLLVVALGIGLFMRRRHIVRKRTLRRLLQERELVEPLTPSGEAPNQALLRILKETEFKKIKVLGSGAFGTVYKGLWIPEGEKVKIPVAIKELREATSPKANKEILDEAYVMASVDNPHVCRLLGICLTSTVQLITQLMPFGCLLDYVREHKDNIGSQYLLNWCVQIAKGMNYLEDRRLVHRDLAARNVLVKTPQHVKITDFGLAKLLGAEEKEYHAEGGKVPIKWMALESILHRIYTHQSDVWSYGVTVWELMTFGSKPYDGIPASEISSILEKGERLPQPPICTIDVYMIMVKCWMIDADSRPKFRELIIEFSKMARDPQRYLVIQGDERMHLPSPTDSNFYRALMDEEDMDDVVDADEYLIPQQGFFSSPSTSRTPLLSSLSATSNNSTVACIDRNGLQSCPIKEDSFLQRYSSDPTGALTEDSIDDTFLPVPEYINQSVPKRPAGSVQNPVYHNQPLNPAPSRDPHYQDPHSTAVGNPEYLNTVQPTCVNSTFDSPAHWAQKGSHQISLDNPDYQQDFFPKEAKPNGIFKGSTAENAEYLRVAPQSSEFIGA
Assay [8] addresses Follistatin-related protein 3 (Homo sapiens) (UniProt O95633). Briefly: compounds binding follistatin-related protein 3 – biochemical, small-molecule microarray, 635 nm fluorescence, primary screen (AID 1105).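 Also: score merges emission near 667 nm and signal to noise per printed spot across three slides.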 Particulars: FSTL3 binding, higher = more signal.
Assay [9] addresses Dickkopf-related protein 1 (Homo sapiens) (UniProt O94907). Briefly: small molecules binding DKK1 protein – biochemical, small-molecule microarray, 635 nm fluorescence scan, primary screen (AID 1106).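 Also: score merges emission near 667 nm with signal to noise over three replicate slides.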 Particulars: higher = more signal.
Assay [10] deals with Inhibin beta A chain (activin A). Briefly: small molecules binding activin A – biochemical, small-molecule microarray, 635 nm fluorescence scan, primary screen (AID 1107).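 Also: mouse activin A protein probed at 4.33 µg/mL on printed slides; score merges bound-protein fluorescence near 667 nm with spot signal-to-noise.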 Particulars: INHBA, higher = more signal.

Structures are written as SMILES. Active and inactive are the calls of the source.

Fibroblast growth factor 10 (Homo sapiens), sequence (O15520 whole entry, looked up): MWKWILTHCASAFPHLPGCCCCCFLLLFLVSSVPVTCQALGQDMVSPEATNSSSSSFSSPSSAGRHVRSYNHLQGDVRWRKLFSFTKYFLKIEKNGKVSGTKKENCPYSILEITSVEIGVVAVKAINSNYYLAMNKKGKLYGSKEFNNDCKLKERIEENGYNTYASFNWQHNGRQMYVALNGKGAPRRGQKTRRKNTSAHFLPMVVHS
Follistatin-related protein 3 (Homo sapiens), sequence (O95633 whole entry, looked up): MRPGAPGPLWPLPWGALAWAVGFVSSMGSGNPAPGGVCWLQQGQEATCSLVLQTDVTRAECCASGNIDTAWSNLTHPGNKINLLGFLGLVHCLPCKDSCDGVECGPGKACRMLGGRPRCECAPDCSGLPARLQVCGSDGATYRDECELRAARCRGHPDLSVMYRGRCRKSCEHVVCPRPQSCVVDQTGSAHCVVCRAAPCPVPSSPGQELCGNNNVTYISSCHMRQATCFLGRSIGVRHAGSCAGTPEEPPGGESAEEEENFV
Dickkopf-related protein 1 (Homo sapiens), sequence (O94907 whole entry, looked up): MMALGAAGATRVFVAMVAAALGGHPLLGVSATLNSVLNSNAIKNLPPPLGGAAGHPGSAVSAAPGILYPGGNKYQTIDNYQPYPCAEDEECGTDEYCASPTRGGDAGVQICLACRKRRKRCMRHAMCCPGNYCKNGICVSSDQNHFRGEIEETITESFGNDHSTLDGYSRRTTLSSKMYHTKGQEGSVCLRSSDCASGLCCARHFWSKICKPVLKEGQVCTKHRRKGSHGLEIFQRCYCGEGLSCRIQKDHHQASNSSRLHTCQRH

As for `CCN1C(=O)[C@H]2[C@H]3[C@H](O)[C@H](O)CC(=NO[C@H](C)c4cn([C@@H]5COC[C@H]5O)nn4)[C@@H]3CC[C@H]2C1=O`, the composite z-score is -0.428 in assay [1]; -0.19 in [2]; -0.593 in assay [3]; 0.46 in assay [5]; -0.162 in assay [6]; 0.219 in [7]. Moreover, the composite z-score in assay [8] was -0.169; in assay [9], 0.451; in [10], -0.322. Also, the z-score in assay [4] is 0.299 (inactive).

Consider `O=C1C[C@@H](O)[C@@H](O)[C@@H]2[C@@H]3C(=O)N(Cc4ccccc4)C(=O)[C@@H]3CC[C@H]12`, for which the composite z-score was 0.465 in assay [1]; -0.0382 in [2]; -0.506 in assay [3]; 0.56 in [5]; 0.331 in assay [6]; 0.564 in [7]. Further, the composite z-score in assay [8] stood at 0.643; in [9] it was 0.608; in [10], 0.3. Also, in assay [4], the z-score was -0.0414 (inactive).

Regarding `CC(C)=NOC(C)CN1CCCc2nc(C)c(C)cc21` (stereo not given), the composite z-score was 1.19 in assay [1]; -0.446 in [2]; -0.696 in [3]; 0.809 in assay [5]; 1.1 in assay [6]; 0.697 in assay [7]. For the same compound, the composite z-score in assay [8] stood at 1.16; in assay [9] it was 0.63; in [10] it was 0.206. Moreover, the z-score in [4] is 0.484 (inactive).

Regarding `CCOC(=O)[C@H](CC(C)C)NC(=O)CCC1CC(OC(=O)NCCc2ccc(F)cc2)CC2(CCCC(COC(=O)NCc3cccc(C(F)(F)F)c3)O2)O1` (stereo not given in full), the composite z-score was 0.581 in assay [1]; -0.211 in [2]; -0.51 in assay [3]; 1.39 in assay [5]; 0.733 in assay [6]; 0.29 in assay [7]. Further, the figures for the composite z-score in assay [8], in assay [9] and in assay [10] were 0.814, 0.532 and -0.257, respectively. In [4], the z-score was 0.478 (inactive).

With `CC(C)=CCCC(C)=CCON=C1C[C@@H](O)[C@@H](O)[C@@H]2[C@@H]3C(=O)N(Cc4ccc5c(c4)OCO5)C(=O)[C@@H]3CC[C@@H]12`, the composite z-score in [1] was 0.769; in assay [2] it was -0.268; in [3], -0.451; in assay [5] it was 1.01; in assay [6], 0.579; in assay [7], 0.696. Also, the results for the composite z-score in assay [8], in assay [9] and in assay [10] were 1.03, 0.915 and 1.3, respectively. Also, the z-score in assay [4] is 0.0709 (inactive).

For the compound `COC(=O)[C@H](C)NC(=O)CCC1CC(OC(=O)NCc2cccc3ccccc23)CC2(CCCC(COC(=O)NCCCN3CCCC3=O)O2)O1` (stereo not given in full), the composite z-score in assay [1] was 0.666; in [2], -0.102; in [3], -0.279; in [5], 0.92; in assay [6], 1.17; in [7] it was 0.929. Further, the composite z-score in assay [8] is 0.91; in [9] it was 0.77; in assay [10], -0.503. Moreover, the z-score in assay [4] is -0.915 (inactive).

As to `CC(CCN1CCc2nc(-c3ccccc3)c(-c3ccccc3)cc2C1)=NO[C@@H](C)c1cc(-c2c(C)cc(C)cc2C)no1`, the composite z-score in [1] was 0.655; in [2], -0.0029; in assay [3] it was 0.77; in assay [5] it was -0.567; in assay [6], -0.725; in [7] it was -0.345. Besides, the values for the composite z-score in [8], in assay [9] and in assay [10] were -0.601, -0.524 and 0.5, respectively. Further, the z-score in assay [4] is -1.56 (inactive).

In the case of `COC(=O)[C@H](C)NC(=O)CCC1CC(OC(=O)NCCc2ccc(F)cc2)CC2(CCCC(COC(=O)NCCc3ccccc3OC)O2)O1` (stereo not given in full), the composite z-score is 0.557 in assay [1]; -0.0554 in assay [2]; -0.494 in assay [3]; 1.11 in assay [5]; 1.05 in [6]; 0.484 in assay [7]. The composite z-score in assay [8] was found to be 1.16; in [9], 1.26; in [10], 0.176. Also, the z-score in assay [4] was -0.221 (inactive).

On to `COC(OC)[C@@H](C)[C@H](OC)[C@@H](C)[C@H](OC)c1ccccc1`, for which the composite z-score was -0.15 in assay [1]; -0.185 in assay [2]; -0.449 in [3]; 0.0549 in assay [5]; -0.485 in assay [6]; 0.231 in assay [7]. Also, the composite z-score came to 0.327 in assay [8], 0.392 in assay [9] and 0.499 in assay [10]. For the same compound, in assay [4], the z-score is -1.31 (inactive).

Consider `COC(=O)CC=C1c2ccccc2[C@H](OC)[C@H]1C`, for which the composite z-score in [1] is -0.0214; in assay [2], -0.314; in [3], -0.624; in assay [5], 0.0785; in [6], -0.234; in assay [7], 0.33. Further, the composite z-score stood at 0.0242 in assay [8], 0.485 in assay [9] and 1.05 in assay [10]. Also, the z-score in [4] is 0.0124 (inactive).

Take `COC(=O)[C@H](C)NC(=O)CCC1CC(OC(=O)NCc2ccc3c(c2)OCO3)CC2(CCCC(COC(=O)NCCc3ccc(Cl)cc3)O2)O1` (stereo not given in full): the composite z-score in assay [1] was 0.207; in assay [2], -0.146; in assay [3] it was -0.589; in assay [5], 0.382; in [6], 0.591; in assay [7], 0.351. The values for the composite z-score in assay [8], in [9] and in assay [10] were 0.762, 1.87 and 0.219, respectively. Moreover, the z-score in assay [4] was -0.51 (inactive).

For `COc1ccc(O[C@H]2C=C[C@@H](c3ccccc3)O[C@@H]2CO)cc1`, the composite z-score in [1] is 0.281; in assay [2], -0.227; in assay [3], -0.116; in assay [5], 0.194; in assay [6], 0.207; in assay [7] it was 0.731. In addition, the composite z-score came out at 0.318 in assay [8], 0.485 in [9] and 0.622 in assay [10]. The z-score in [4] is -0.752 (inactive).

In the case of `O=C1C[C@H](c2ccccc2)[C@H](c2ccc(Br)cc2)O1`, the composite z-score was -0.159 in [1]; 0.0628 in [2]; -0.939 in [3]; 0.193 in assay [5]; -0.826 in [6]; 0.127 in assay [7]. Further, the composite z-score in assay [8] was -0.093; in assay [9], 0.278; in [10] it was 0.266. For the same compound, the z-score in assay [4] is -0.823 (inactive).

In the case of `CC(=O)OC[C@H]1O[C@@H](ON=C(C)CCN2CCCCc3nc(C)c(C)cc32)[C@H](OC(C)=O)[C@@H](OC(C)=O)[C@@H]1OC(C)=O`, the composite z-score in assay [1] was 0.834; in assay [2], -0.208; in [3], -0.664; in assay [5], 1.23; in assay [6], 1.19; in assay [7] it was 1.11. Moreover, the results for the composite z-score in [8], in assay [9] and in [10] were 1.28, 1.39 and 0.328, respectively. Further, the z-score in assay [4] is -1.29 (inactive).

`CO[C@@H]1[C@H](O)CO[C@H]1C=Cc1ccccc1`: the composite z-score is 1.55 in assay [1]; -0.261 in assay [2]; -0.41 in [3]; 0.961 in assay [5]; -0.135 in assay [6]; 0.0571 in assay [7]. Besides, the figures for the composite z-score in [8], in assay [9] and in [10] were 0.211, 0.365 and 0.512, respectively. Besides, in assay [4], the z-score is -0.0979 (inactive).

Regarding `CCN1C(=O)[C@H]2[C@H]3[C@H](O)[C@H](O)CC(=NOC(C)CN4CCCc5nc(C)c(C)cc54)[C@@H]3CC[C@H]2C1=O` (stereo not given in full), the composite z-score in assay [1] was 0.333; in [2] it was 0.0478; in [3], -0.598; in assay [5], 0.784; in [6], 0.901; in [7], 0.692. For the same compound, the composite z-score in [8] worked out at 0.783; in [9], 0.713; in assay [10], 0.907. Besides, the z-score in assay [4] is 0.189 (inactive).

In the case of `O=C(NN=C1C[C@@H](O)[C@@H](O)[C@@H]2[C@@H]3C(=O)N(Cc4ccc5c(c4)OCO5)C(=O)[C@@H]3CC[C@@H]12)OCc1ccccc1`, the composite z-score in [1] was -0.0768; in [2], 0.618; in assay [3], 0.828; in assay [5] it was -0.319; in assay [6], -0.456; in assay [7] it was -0.254. Moreover, the composite z-score in [8] is -0.408; in assay [9] it was -0.465; in assay [10] it was 0.319. In addition, the z-score in assay [4] was -1.41 (inactive).
